Source: PubChem BioAssay (ICCB-Longwood Screening Facility, Harvard Medical School)
The full list was thinned out, with hits kept by preference.
S aureus helic – inhibitors of S. aureus replicative helicase, primary screen, biochemical, fluorescence unwinding readout; replicative DNA helicase (DnaC/DnaB), Staphylococcus aureus; purified S. aureus helicase, fluorescence unwinding assay; inhibition, % (no concentration beside the values); 120,000 compounds, 0.05% hits; AID 485395, 2010; in the data active = inhibition above about 25%, passing the limit was not always enough;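 note: 0% = mean of negative control wells and 100% = mean of positive control wells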
HCMV NEC inh – inhibitors of HCMV UL50-UL53 interaction, biochemical, HTRF; HCMV UL50-UL53 nuclear egress complex (human cytomegalovirus); normalized percent inhibition; inhibition, % (concentration not given with the values); 190,000 compounds, 0.15% hits; AID 1918969, 2023; in the data active = inhibition above about 27%, passing the limit was not always enough
Sa growth inh – S. aureus growth inhibition at 42 and 30 °C, primary screen, LtaS inhibitor project, RN4220, two temperatures. OD600, 20 h, 42 °C; hits give low values. relative growth, % (test concentration not listed). 170,000 compounds, 0.53% hits. AID 720641, 2013;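 active = relative growth at most 50% at the other temperature and 20+ points below 30 °C, or under 10% at both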
An asterisk follows results filed as active; x = no result shown; ! = repeats disagree.

SMILES	S aureus helic	HCMV NEC inh	Sa growth inh
CC(=O)Nc1ccccc1OCC(=O)N(C1CCCCC1)C1CCCCC1	5	-9	101
CN1CCN(NC(=O)Cc2cccs2)CC1	13	3	97
COc1ccc(COc2ccc(=O)n(-c3ccc(C(=O)NC4CCCC4)cc3)n2)cc1	x	-65	x
COc1cc(/C=C2/C(=O)N(c3ccccc3)N=C2C)ccc1OS(=O)(=O)c1ccccc1	x	42*	x
O=C(Nc1cccc(Br)c1)Nc1nc2c(s1)CCCCCC2	x	x	37*
COc1ccc(C(c2cc3c(cc2O)OCO3)N2CCOCC2)cc1 (centres undefined)	7	1	1.8*
CNc1nc(SCc2c(C)noc2C)nc2ccccc12	1	51*	101
CCN1CCOC(=O)C1CC(=O)Nc1ccccc1C(F)(F)F (centres undefined)	x	12	30*
Oc1c(C(O)(C(F)(F)F)C(F)(F)F)ccc2cccnc12	13	-41	-0.3*
Cc1nn2c(=O)cc(CSc3nnc(-c4ccc5c(c4)OCO5)o3)nc2s1	x	-12	x
Cc1ccc(C(=O)c2cnc3ccccc3c2N2CCCC2)cc1	15	x	85
CCOc1ccc(C2=CC(c3cccc(OC)c3)c3ccccc3O2)cc1 (centres undefined)	-6	x	63
COc1ccc(C(c2c(C)[nH]c3ccccc23)N2CCCC2)cc1 (centres undefined)	21	-3	x
COc1ccc(Cc2nnc3sc(-c4c[nH]c5ccccc45)nn23)cc1	x	-8	x
CC(C)CSc1nc2c(sc3ncccc32)c(=O)n1Cc1ccccc1	x	62*	x
Cc1cc2nc3[nH]c(=O)[nH]c(=O)c3nc2cc1C	x	-112	x
CCCc1nc(-c2ccccn2)[nH]c(=O)c1Cc1c(F)cccc1Cl	35	-27	58
Cc1ccc(-c2nnn(CC(=O)N(Cc3ccccc3)C(C(=O)NC3CCCC3)c3ccco3)n2)cc1 (centres undefined)	3	-14	114
O=C(O)/C=C/C(=O)Nc1ccc(SC(F)(F)F)cc1	-20	12	100
CN(C)c1ccc(C=Nc2ccc(C(=O)O)cc2)cc1	-20	-9	105
COc1ccc(NC(=O)c2c(-c3ccccc3)c(-c3ccccc3)n[nH]c2=O)cc1	x	-13	x
CSc1nc2scc(-c3cccs3)c2c(=O)n1CC(C)C	15	-9	105
CN1C(=O)/C(=C\C(=O)c2cccs2)c2ccccc21	-11	7	2.9*
COc1cc(CCC(=O)NCc2ccco2)on1	22	-16	91
Cc1nn2c(C)c(C(=O)N3CCCC3)cnc2c1-c1ccccc1	x	-27	x
SMILES	S aureus helic	HCMV NEC inh	Sa growth inh
CCn1c2ccccc2c2cc(C(N)=O)ccc21	10	-23	86
O=c1c(-c2ccn(-c3ccccc3)n2)c(O)c2ccccc2n1-c1ccccc1	-3	-10	99
Oc1ccc(Br)cc1C1CC(c2ccccc2)=NC(c2ccco2)N1 (centres undefined)	-4	4	2.5*
Oc1c(CN2CCOCC2)cc(Cl)c2cccnc12	-3	-60	1.3*
CCOC(NC(=O)Nc1ccc(Br)cc1)(C(F)(F)F)C(F)(F)F	x	-12	-0.7*
c1ccc(N=c2[n-][n+](-c3ccccc3)cn2-c2ccccc2)cc1	12	55*	11
CCn1c2ccccc2c2cc(N3C(=O)C=CC3=O)ccc21	x	-7	3.8*
CCN1C(C(=O)c2ccccc2)=C(OC(=O)c2ccco2)c2ccccc2S1(=O)=O	12	1	6.2*
CC(C)c1c(C#N)c(N)nc(SCC(=O)c2ccc(Cl)c(Cl)c2)c1C#N	8	x	110
CCOC(=O)c1c(C)[nH]c(C)c1S(=O)(=O)N1CCC(C(=O)Nc2ccc3c(c2)OCO3)CC1	x	-20	x
COC(=O)C1(CO)NC(c2ccc(Cl)cc2)C2C(=O)N(C)C(=O)C21 (centres undefined)	13	-1	116
COc1ccc(Cl)cc1N(CC(=O)N1CCN(c2ccccc2)CC1)S(=O)(=O)c1ccc(C)c([N+](=O)[O-])c1	x	-6	x
S=c1[nH]nc(-c2ccc3c(c2)OCO3)o1	8	-5	36*
Oc1c(CN2CCCCC2)ccc2cccnc12	7	-73	59
O=C1CN=C(Nc2ccccc2Cl)N1Cc1ccccc1	3	15	127
O=C(Nc1ccc(SC(F)(F)F)cc1)n1ccc(C(F)(F)F)n1	x	-15	4.9*
COc1ccc(-c2c(-c3ccc(O)cc3O)n[nH]c2C)cc1	x	-10	x
Cc1cccc(NC2=NCC(=O)N2Cc2ccccc2)c1	14	59*	134
O=C(Oc1cccc(Br)c1)c1cc(-c2ccc3c(c2)OCCO3)on1	x	-10	x
O=C(CCc1nc(-c2cc3ccccc3[nH]c2=O)no1)NCC1CCCO1 (centres undefined)	x	-27	x
CCN1/C(=C/c2ccc3ccccc3[n+]2CC)Sc2cc(NC(C)=O)ccc21	6	x	101
Cc1ccc2oc(-c3ccccc3)cc(=NCCO)c2c1	44*	x	103
C=CCn1c(NS(=O)(=O)c2ccccc2)c(C#N)c2nc3ccccc3nc21	-13	65*	81
CCn1c(O)c(N=NS(=O)(=O)c2ccc(C)cc2)c2cc(Cl)ccc21	13	-23	0.8*
Cc1cc(C)n(-c2nc3nonc3nc2Nc2cccc(C(F)(F)F)c2)n1	x	4	x
SMILES	S aureus helic	HCMV NEC inh	Sa growth inh
CC1CCCN(S(=O)(=O)c2cc(C(=O)NC3CCCC3)n(C)c2)C1 (centres undefined)	x	-16	x
CCOC(=O)c1c(N)sc(SC#N)c1-c1ccccc1	21	-7	4.9*
O=C(COc1ccc(F)cc1)N1CCC(N2CCN(Cc3ccc(F)cc3)C(=O)C2=O)CC1	x	-7	x
O=C(O)c1ccc(COc2ccccc2)o1	12	-13	107
Cc1c2oc3c(C)ccc(C(=O)OC(C)C4NC(=O)C(C(C)C)N(C)C(=O)CN(C)C(=O)C5CCCN5C(=O)C(C(C)C)NC4=O)c3nc-2c(C(=O)OC(C)C2NC(=O)C(C(C)C)N(C)C(=O)CN(C)C(=O)C3CCCN3C(=O)C(C(C)C)NC2=O)c(N)c1=O (centres undefined)	x	-34	-0.6*
CCOC(NC(=O)c1ccccc1)(C(F)(F)F)C(F)(F)F	x	36	114
O=c1[nH]c(=O)c2nc3cc(C(F)(F)F)ccc3nc2[nH]1	-98	-140	2.5*
Cc1ccc(Nc2cc(C)nc(-n3nc(C)cc3C)n2)cc1	x	x	0.2*
CC(=O)NC[C@H]1CN(c2ccc(N3CCOCC3)c(F)c2)C(=O)O1	x	-6	-0.8*
Cc1ccc(C(=O)CSc2nc(N)c(C#N)c(-c3cccs3)c2C#N)c(C)c1	x	-8	x
CC1CN(Cc2cc(Cl)c3cccnc3c2O)CC(C)O1 (centres undefined)	1	x	0.6*
CC(O)CN=c1cc(-c2ccccc2)oc2ccc(Cl)cc12 (centres undefined)	39	x	68
